The record followed here is PubChem BioAssay (NCI).

Compounds without any hit were thinned out: in the full panel of roughly 83,000, 20% have a hit.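 The endpoint reported here, percent growth, reads 100 for growth as untreated, 0 for no net growth and -100 for all cells dead.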 Values without a mark were called inactive. Activity calls are given as the source filed them. How the source made its calls: active means growth percent below 10; inactive means the rest.

For this experiment, the system named is RPMI-8226 leukemia. As to the kind of experiment: NCI-60 one-dose screen, 48 h (100 = growth as untreated, 0 = no growth, -100 = all killed). The settings on record: 10 µM unless noted.
For `CCn1cc(C(=O)O)c(=O)c2cc(F)c(N3CCN(CC(=O)Nc4ccccc4)C(C)C3)c(F)c21` (configuration not stated), the growth is 102%.
Take `c1cc(OCCN2CCCCC2)ccc1CNc1ccc2nc(CCC3CCCCC3)[nH]c2c1`: the growth was -22.5% (active).
With `COC1C(O)CC(OC2CC(OC3CC(O[C@@H]4C(=O)c5c(cc6cc(OC7CC(OC8CC(O)C(O)C(C)O8)C(O)C(C)O7)c(C)c(O)c6c5O)CC4[C@H](OC)C(=O)C(C)=O)OC(C)C3O)OC(C)C2O)OC1C` (some centres not stated) the figure was 1.67% (active); with `Cc1ccc(OCCOCCOCCOc2ccc(C)n(O)c2=S)c(=S)n1O`, 31.2%; with `Cn1cc(-c2csc(-c3cn(CCCN4CCOCC4)c4ccc(F)cc34)n2)c2cccnc21`, 34.8%.
For `O=C1c2cccnc2C(=O)c2c1c(C(=O)OCCc1ccccn1)c1ccccn21`, the growth is -27.2% (active).
As to `C#CCOc1cccc(Nc2ncnc3c2ncn3C2CCN(C(=O)CCl)C2)c1` (configuration not stated), the growth is -49.8% (active).
With `O=C(Cn1nc(-c2cccc3ccccc23)ccc1=O)NCc1cccc(Cl)c1` the figure was 23.7% [50 µM]; with `CC1(C)CC[C@]23CC[C@]4(C)[C@H](CC[C@@H]5[C@@]6(C)C/C(=C/O)C(=O)C(C)(C)[C@@H]6CC[C@]54C)[C@H]2[C@H]1OC3`, 100%; with `Clc1ccc(-c2cc(-c3ccccc3)nc(N3CCN(CCCNc4ccnc5cc(Cl)ccc45)CC3)n2)cc1`, 4.72% (active).
For the compound `Nc1nc(C(=O)N/N=C/c2ccc(F)cc2)nn1-c1ccc(S(N)(=O)=O)cc1`, the growth was 91%.
Next, `CN(C)c1ccc(CNCCO)cc1`: 84.6%.
